Giardia killer – Small Molecules that selectively kill Giardia lamblia: qHTS. Giardia lamblia trophozoite viability. activity change, % at 7.66 µM, hits read low. hit rate 0.15% among 340,000. AID 540267, 2011; in the data active = activity change below about -80%; inconclusive = between about -30% and that limit;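 note: parasites exposed to compound for two days anaerobically before the ATP read; % is set by controls: 0 for no effect and ±100 for the full control effect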
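Giardia lamblia trophozoites (100 cells/well) were incubated with compounds for 48 h at 37 deg C under anaerobic conditions. Viability was read as ATP content by one-step luminescence after 15-30 min at room temperature.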
Vif-APOBEC3F blk – qHTS for Inhibitors of Vif-A3F Interactions: qHTS. HeLa A3F-eYFP + Vif (tagged APOBEC3F with the HIV-1 protein that degrades it), YFP fluorescence increase. Potency, µM (doses to about 46.1 µM), without a hit: top-dose activity, negative = active. hit rate 0.2% among 390,000; note: potency is the fitted concentration of half-maximal effect; % of control where 0% means no effect; nearly all actives have a fitted effect of over 65% in size
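HeLa cells stably expressing Vif plus C-terminally eYFP-tagged A3F were seeded, incubated overnight at 37 deg C, dosed with compound, incubated overnight again at 37 deg C. Yellow fluorescence (Ex 488/Em 500-530) reported blocked Vif-mediated A3F-eYFP degradation.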
IL1B secr inh – qHTS for Inhibitors of Inflammasome Signaling: IL-1-beta AlphaLISA Primary Screen. THP-1 LPS/ATP IL-1B secretion, AlphaLISA, 16 h; hits give low values. activity change, % at 57.5 µM. hit rate 4.7% among 360,000. AID 743279, 2014; in the data active = activity change below about -50%; inconclusive = mostly about -30% to -49%; note: % is set by controls: 0 for no effect and ±100 for the full control effect
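THP-1 cells pretreated 1 hr with compounds (up to 57.5 uM final), then stimulated with LPS (250 ng/mL final) plus ATP (1.25 mM final); secreted IL-1B measured by AlphaLISA after 16 hr, decreased signal indicating inhibition.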
Vif-APOBEC3G blk – qHTS for Inhibitors of Vif-A3G Interactions: qHTS; DNA dC->dU-editing enzyme APOBEC-3G (Homo sapiens), Q9HC16; HeLa A3G-eYFP + Vif (tagged APOBEC3G with the HIV-1 protein that degrades it), YFP fluorescence, overnight; Potency, µM (doses to about 46.1 µM), for inactives: at the highest dose activity, negative = active, usual class: inhibitors; hit rate 0.076% among 410,000; AID 602310, 2012; note: potency is the fitted concentration of half-maximal effect; % is set by controls: 0 for no effect and ±100 for the full control effect; nearly all actives have a fitted effect of over 60% in size
Target sequence (Q9HC16 whole entry, looked up): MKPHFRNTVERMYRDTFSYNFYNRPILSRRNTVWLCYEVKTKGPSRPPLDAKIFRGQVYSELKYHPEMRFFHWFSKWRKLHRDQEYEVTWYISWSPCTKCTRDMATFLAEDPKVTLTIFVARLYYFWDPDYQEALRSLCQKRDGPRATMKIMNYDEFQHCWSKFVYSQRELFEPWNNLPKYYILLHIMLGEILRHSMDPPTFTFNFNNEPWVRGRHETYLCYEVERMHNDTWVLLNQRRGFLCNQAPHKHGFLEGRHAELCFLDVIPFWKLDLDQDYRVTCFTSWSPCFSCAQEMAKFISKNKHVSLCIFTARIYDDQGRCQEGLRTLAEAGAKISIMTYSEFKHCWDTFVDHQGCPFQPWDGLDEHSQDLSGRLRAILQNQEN
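HeLa cells stably expressing Vif and C-terminally eYFP-tagged A3G, seeded overnight at 37 deg C, then exposed to compound by pintool overnight at 37 deg C. Rise in yellow fluorescence (Ex 488/Em 500-530, Acumen) marks blocked Vif-driven A3G degradation.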
MCF10A rereplic – A quantitative high throughput screen for small molecules that induce DNA re-replication in MCF 10a normal breast cells; MCF 10A DNA re-replication, Hoechst nuclear intensity, 48 h; Potency, µM (top dose mostly 46.1 µM), without a hit: at the top dose activity, positive = re-replication, hits mostly activators; hit rate 2.9% among 350,000; note: potency is the fitted concentration of half-maximal effect; % of control where 0% means no effect; nearly all actives have a fitted effect of over 50% in size
SW480 rereplic – A quantitative high throughput screen for small molecules that induce DNA re-replication in SW480 colon adenocarcinoma cells | SW480 DNA re-replication, Hoechst DNA content imaging, 48 h | Potency, µM (series often up to 46.1 µM), for the others: at the top dose re-replication activation, actives largely listed as activators | hit rate 1.8% among 340,000 | AID 624297, 2012; note: potency is the fitted concentration of half-maximal effect; % of control where 0% means no effect; nearly all actives have a fitted effect of over 55% in size
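SW480 cells exposed to compounds for 48 hr at 37 C, 5% CO2, then Hoechst-stained 40 min. Nuclear DNA content imaged by fluorescence scanning (405 nm excitation, 500-530 nm emission); re-replication scored as increased high-intensity nuclei.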
* hit, by the source's call; i = inactive; u = inconclusive; x = not tested or not shown. This is a sample that favours compounds with a hit; in the whole collection about 6.9% have one here. Unless noted, calls come from the whole dose curve; as a rule, active = well fitted curve in the direction sought with a large enough effect; inconclusive = small, poorly fitted or top-dose-only effect, or another doubt; inactive = no such curve, though single readings can be large; an effect the other way counts as inactive or inconclusive.

SMILES	Giardia killer	Vif-APOBEC3F blk	IL1B secr inh	Vif-APOBEC3G blk	MCF10A rereplic	SW480 rereplic
O=[N+]([O-])c1cc(S(=O)(=O)NCCCN2CCOCC2)ccc1Cl	41	-21%	-64*	-3%	16µM*	u
CC1(C)CC(C(CCN(Cc2ccccc2)C(=O)c2ccco2)c2ccc(F)cc2)CCO1 (configuration not stated)	-13	0%	-52*	-11%	8.2µM*	-77%
CCOc1ccc(CCNC(=O)C2CCCN(c3nnc(C)c4c(C)n(-c5ccccc5)nc34)C2)cc1 (configuration not stated)	x	-26%	x	-3%	x	x
Cc1cc(Cl)c2oc(C(=O)N3CCN(c4ccncc4)CC3)c(C)c2c1	19	-18%	-88*	-13%	5.8µM*	12µM*
COc1cc2nc(N(CCCN(C)C)C(=O)c3ccc(S(=O)(=O)N(C)C4CCCCC4)cc3)sc2cc1OC	15	u	-79*	3%	13%	2%
CCCC(=O)Nc1c(C(=O)OCC)[nH]c2ccccc12	37	-6%	-54*	0%	u	u
COc1ccc(CCNC(=O)Nc2nc(C(N)C3CCCCC3)cs2)cc1OC (configuration not stated)	x	x	-52*	-3%	x	x
C=CC(=O)N1C/C(=C/c2ccc(Cl)cc2)C(=O)/C(=C\c2ccc(Cl)cc2)C1	-12	1%	-115*	u	u	1.5µM*
COc1ccc(CCC(=O)Nc2ncc(C)s2)cc1OC	10	-2%	5	-6%	12%	u
COc1cccc(/C=C2/Sc3ccc(C(=O)NCCN4CCCCCC4)cc3NC2=O)c1	-16	u	-27	0%	21µM*	u
CC(C)c1nnc(NC(=O)c2nc(S(=O)(=O)Cc3ccc(F)cc3)ncc2Cl)s1	7	-16%	-105*	-23%	0.73µM*	1.3µM*
Cc1ccc(C2=CSC3=NCCN23)cc1	0	-2%	-30	-1%	7.3µM*	0%
COc1cc(NC(=O)CC2C(=O)N(c3cccc(C)c3)C(=O)N2Cc2ccc(F)cc2)cc(OC)c1 (configuration not stated)	x	-1%	x	-7%	x	x
CC1Cn2c(C(=O)NCc3cccc(Br)c3)cc3cccc(c32)S1 (configuration not stated)	x	0%	x	4%	x	x
CC1=C(C(=O)Nc2cccnc2)C(c2cccc(Br)c2)n2nc(SCc3ccccc3)nc2N1 (configuration not stated)	x	-13%	x	3%	x	x
CCC(C(=O)NC1CCCC1)n1c(-c2ccncc2)nc2ccccc21 (configuration not stated)	x	x	-20	x	x	x
CCC(=O)Nc1nnc(SCC(=O)Nc2ccc3c(c2)OCCO3)s1	3	0%	i	0%	u	-20%
CCOC(=O)CSc1nc(-c2ccncc2)ccc1C#N	-22	-1%	-16	-3%	12µM*	4%
COc1cccc(NC(=O)CN(C)C(=O)Cc2n[nH]c(=O)c3ccccc23)c1	-13	1%	20	1%	0%	-22%
CC(C)CC(CSc1ccc(Br)cc1)N1CCN(CC(C)C)CCC1=O (configuration not stated)	-8	x	x	-1%	x	x
CCN(CC)CCCN(Cc1cc2cc3c(cc2[nH]c1=O)OCO3)C(=S)Nc1ccccc1	0	0%	-65*	-6%	u	u
COc1ccc(OC)c(NC(=O)c2c(NCc3ccc(N(C)C)cc3)sc3c2CCCC3)c1	x	2%	x	-3%	x	x
CCSc1nc2sc3c(c2c(=O)n1-c1ccccc1)CCN(C(C)C)C3	-1	u	-27	-14%	18µM*	-1%
O=C(NCC1CCCO1)c1coc2nc3ccccc3nc12 (configuration not stated)	17	0%	0	-6%	21µM*	11%

Screening results: PubChem BioAssay, National Center for Advancing Translational Sciences (NCATS)
